Compounds without any hit were thinned out: in the full panel of roughly 83,000, 20% have a hit.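 Assay: single dose, 48 h. Readout: percent growth (0 = no net growth; negative = cell death). Active: <10.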 Calls of active or inactive are those of the source.
Each compound was assayed on UACC-257 melanoma (assay: NCI-60 one-dose screen, 48 h (100 = growth as untreated, 0 = no growth, -100 = all killed)). Conditions: 10 µM unless noted.
In the case of `COC(=O)[C@H](C)NC(=O)[C@@H]1CCCN1C(=O)CNC(=O)[C@H](C)N`, the growth is reported as 103% (inactive). `O=C1c2c(c3c4cccnc4[nH]c3c3ccc4ccccc4c23)C(=O)N1O` was tested, and the growth was 76.4% (inactive). For `C#CCOc1cccc(Nc2ncnc3c(NC(=O)CCl)cccc23)c1`, the growth was 56.9% (inactive). In the case of `COc1ccc(CNc2c3ccccc3nc3ccccc23)cc1OC`, the growth is reported as 22.1% (inactive). With `COc1ccc(-c2csc(NC(=O)CSc3nc(C)cc(=O)[nH]3)n2)cc1` the growth was 101% (inactive). `O=C(CNc1ncco1)Nc1ccc(S(=O)(=O)c2ccc(NC(=O)CNc3ncco3)cc2)cc1` was tested, and the growth was 10.3% (inactive). In the case of `Cc1c2cnccc2c(C)c2c1c1cc(C(=O)O)ccc1n2C`, the growth is reported as -31.4% (active). With `COc1ccc(-c2cn(Cc3ccc4c(Br)cc(Br)c(O)c4n3)nn2)cc1` the growth was 87.9% (inactive). For `COC(=O)c1c(C(=O)OC)c2ccc3c4ncccc4ccc3n2c1C(=O)c1ccc(C)cc1`, the growth was 95.2% (inactive). For `O=[N+]([O-])c1ccc(N/N=C\c2cc(Cl)ccc2O)nc1`, the growth was 30.2% (inactive). For `COc1ccc(C(=O)/C=C/c2ccc(C)cc2)cc1S(N)(=O)=O`, the growth was 83.2% (inactive). For `CN1CCN(CC(=O)N(C)c2ccc(N=C(c3ccccc3)c3c(O)[nH]c4ccc([N+](=O)[O-])cc34)cc2)CC1`, the growth was 103% (inactive). With `C=CC(=O)NCc1cccc(Nc2ncc(Br)c(NCCCNC(=O)C3CCC3)n2)c1` the growth was 0.107% (active). In the case of `Nc1nc(N)c2c(n1)NC(c1cccc(Nc3ccnc4cc(C(F)(F)F)ccc34)c1)CC(c1ccc(Cl)cc1)=N2` (centres undefined), the growth is reported as 87.3% (inactive). In the case of `C=C(C[n+]1ccccc1)[C@@H]1CC[C@]2(C(=O)OC)CC[C@]3(C)[C@H](CC[C@@H]4[C@@]5(C)CCC(=O)C(C)(C)[C@@H]5CC[C@]43C)[C@@H]12`, the growth is reported as 53.4% (inactive).

The compounds below were run on M14 melanoma in the same assay as above. Conditions: 10 µM unless noted.
For `CO[C@H]1CC(c2ccc[nH]2)=N[C@]12O[C@@H](C)C[C@@H]1CCCCCCCc3ccc([nH]3)[C@H]12`, the growth was 13.2% (inactive). With `COc1ccc2c(O)cc3c(c2c1)[C@H](CCl)CN3C(=O)c1cc2cc(NC(=O)CCN3CCOCC3)ccc2[se]1` the growth was -71.1% (active). With `O=c1c(/C=C/c2c(O)ccc3ccccc23)nnc2sc(-c3cccc([N+](=O)[O-])c3)nn12` the growth was 52.3% (inactive). With `CC1(C)CCC[C@]23C(=O)O[C@](O)(C(=O)C4=C[C@@](C)(/C=C/CCCc5ccc6ccc7cccc8ccc5c6c78)CC[C@@]42O)[C@@H]13` the growth was -62% (active). `CCOC(=O)CC1C(CNC(=O)NC)OC(n2cnc3c(NC(=O)Nc4ccccc4)ncnc32)C1O[Si](C)(C)C(C)(C)C` (centres undefined) was tested, and the growth was 67.3% (inactive). With `COc1ccc(-c2ccc(-c3ccc(C(=N)N)nc3)s2)cc1` the growth was -56.6% (active). For `COc1ccc(Cn2cc3c(c2)-c2oncc2CC3)cc1`, the growth was 29.2% (inactive). In the case of `O=[N+]([O-])c1ccc(Oc2cccc3c(Oc4ccc([N+](=O)[O-])cc4[N+](=O)[O-])cccc23)c([N+](=O)[O-])c1`, the growth is reported as 93.3% (inactive). In the case of `CCCCCN(CCCCC)CC(O)c1c(Cl)ccc2ccccc12` (centres undefined), the growth is reported as 72.2% (inactive). `Cn1cc(-c2csc(-c3cn(C)c4ccc(F)cc34)n2)c2cnccc21` was tested, and the growth was -80% (active). With `CNC1=C([N+](=O)[O-])C(c2ccc(OC)cc2)C(C#N)=C(c2ccc[nH]2)O1` (centres undefined) the growth was 104% (inactive). For `Cc1cc(C(=O)Nc2cc(Nc3ncccc3-c3ncnc4nc[nH]c34)ccc2F)cc(C(C)(C)C#N)c1`, the growth was 5.3% (active). With `COC(=O)CNC(=O)c1ccc(NC(=O)c2[nH]c(C)c(Cl)c2Cl)c(O[C@H]2CCNC2)c1` the growth was 107% (inactive). In the case of `FC(F)(F)c1cccc(-c2nnn(Cc3cc(-c4cccc(Cl)c4)no3)n2)c1`, the growth is reported as 101% (inactive). `O=C(Nc1ncc(Cc2ccccc2)s1)c1ccc2c(c1)OCCO2` was tested, and the growth was 18.6% (inactive). For `CCOC(=O)c1ccc2c(c1)[n+](=O)c(C(C)=O)c(C(F)(F)F)n2[O-]`, the growth was 8.64% (active). With `O=C(Nc1ccccc1C(F)(F)F)C1=NCCCCN1` the growth was 98.3% (inactive). With `CCCCCC(C)(O)C(C(=O)O)c1ccccc1` (centres undefined) the growth was 96.7% (inactive). For `Nc1ncnc2c1N=C(c1ccc([N+](=O)[O-])cc1)CC(c1ccc3c(c1)OCO3)N2` (centres undefined), the growth was 119% (inactive). In the case of `COc1cc2c(cc1OC)CC[N+](CCC[N+](C)(C)C)=C2`, the growth is reported as 91.7% (inactive). With `O=C1Nc2ccccc2/C1=C/c1cccn1CCCCCCn1c2ccccc2c(=O)c2ccccc21` the growth was 78.2% (inactive). For `CCCS(=O)(=O)Nc1cccc(Nc2ncnc3cc(NC(=O)CCl)ccc23)c1Cl`, the growth was -43.5% (active). `Cc1ccc(C23CCC(=O)N2CCc2cncn23)cc1` (centres undefined) was tested, and the growth was 101% (inactive). With `Cc1ccc(-c2nn(CC(=O)N3CCOCC3)c(N)c2C#N)cc1` the growth was 104% (inactive). For `COC(=O)[C@H](C)NC(=O)[C@@H]1CCCN1C(=O)CNC(=O)[C@H](C)N`, the growth was 103% (inactive). For `O=C1c2c(c3c4cccnc4[nH]c3c3ccc4ccccc4c23)C(=O)N1O`, the growth was 49% (inactive). `C#CCOc1cccc(Nc2ncnc3c(NC(=O)CCl)cccc23)c1` was tested, and the growth was 5.19% (active). With `COc1ccc(CNc2c3ccccc3nc3ccccc23)cc1OC` the growth was 17.7% (inactive). With `COc1ccc(-c2csc(NC(=O)CSc3nc(C)cc(=O)[nH]3)n2)cc1` the growth was 107% (inactive). In the case of `O=C(CNc1ncco1)Nc1ccc(S(=O)(=O)c2ccc(NC(=O)CNc3ncco3)cc2)cc1`, the growth is reported as -28.8% (active). For `Cc1c2cnccc2c(C)c2c1c1cc(C(=O)O)ccc1n2C`, the growth was -0.906% (active). With `COc1ccc(-c2cn(Cc3ccc4c(Br)cc(Br)c(O)c4n3)nn2)cc1` the growth was 83.3% (inactive). With `COC(=O)c1c(C(=O)OC)c2ccc3c4ncccc4ccc3n2c1C(=O)c1ccc(C)cc1` the growth was 90.1% (inactive). With `O=[N+]([O-])c1ccc(N/N=C\c2cc(Cl)ccc2O)nc1` the growth was 17.1% (inactive). With `COc1ccc(C(=O)/C=C/c2ccc(C)cc2)cc1S(N)(=O)=O` the growth was 71.1% (inactive). In the case of `CN1CCN(CC(=O)N(C)c2ccc(N=C(c3ccccc3)c3c(O)[nH]c4ccc([N+](=O)[O-])cc34)cc2)CC1`, the growth is reported as 36.3% (inactive). With `C=CC(=O)NCc1cccc(Nc2ncc(Br)c(NCCCNC(=O)C3CCC3)n2)c1` the growth was -31% (active). In the case of `Nc1nc(N)c2c(n1)NC(c1cccc(Nc3ccnc4cc(C(F)(F)F)ccc34)c1)CC(c1ccc(Cl)cc1)=N2` (centres undefined), the growth is reported as 29.7% (inactive). With `C=C(C[n+]1ccccc1)[C@@H]1CC[C@]2(C(=O)OC)CC[C@]3(C)[C@H](CC[C@@H]4[C@@]5(C)CCC(=O)C(C)(C)[C@@H]5CC[C@]43C)[C@@H]12` the growth was 87% (inactive).

— PubChem BioAssay (NCI)
